HepG2 tox: HepG2 cytotoxicity, counter-screen for TGF-b inhibitors. HepG2 CAGA-GFP viability, ATP luminescence, 18 h. Potency, µM (titrated, usually from 46.1 µM), for inactives: top-dose activity change, negative = cytotoxicity, hits mostly cytotoxic. hit rate 0.76% among 410,000
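CellTiter-Glo luminescence gave cytotoxicity after 18 hours at 37 degrees C. The cells were HepG2 CAGA-GFP in 1% FBS DMEM, stimulated with 500 pg/mL TGF-beta after compound addition. %Activity was normalised to no-cell wells (complete cell-killing) and DMSO (no toxicity), and curves were fitted and classified.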
KB-V1 cytotox: kills drug-selected multidrug resistant KB-V1 cells; Potency, µM (doses to about 46.1 µM), usual class: cytotoxic; KB-V1 MDR cells viability, CellTiter-Glo, 72 h; hit rate 3.4% among 400,000; further: on the % scale 0 is the no-effect control and ±100 the full control effect; nearly all actives have a fitted effect of over 60% in size
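Compound-treated KB-V1 multidrug-resistant cells, 72 h, 37 degrees C; viability by CellTiter-Glo. Fitted qHTS curves give the values.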
S2 tox: cell viability loss in ATXN counter-screen. hit rate 0.49% among 400,000. S2 cells (HEK-293 line with an ATXN2-luciferase reporter) viability, CellTiter-Fluor protease fluorescence, 24 h. Potency, µM (highest dose often 56.7 µM), usual class: cytotoxic. AID 651635; further: nearly all actives have a fitted effect of over 40% in size
ATXN2 expr inh: inhibitors of ATXN2 expression; hit rate 0.72% among 360,000; Potency, µM (series often up to 57 µM), for inactives: top-dose activity change, negative = inhibition, most hits filed as inhibitors; AID 1745845; HEK-293 ATXN2-luciferase reporter, luminescence, 24 h; further: on the % scale 0 is the no-effect control and ±100 the full control effect; nearly all actives have a fitted effect of over 55% in size
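ATXN2-luciferase reporter cells (luciferase flanked by upstream and downstream ATXN2 gene portions) were treated 24 h at 37 °C with compounds at up to 57 uM. SteadyGlo luminescence gave expression; GF-AFC fluorescence gave viability.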
KB-3-1 cytotox: KB-3-1 parental cell cytotoxicity; KB-3-1 viability, CellTiter-Glo ATP luminescence, 72 h; Potency, µM (top dose mostly 46.1 µM), actives largely listed as cytotoxic; hit rate 1.4% among 400,000; AID 1347075; further: on the % scale 0 is the no-effect control and ±100 the full control effect; nearly all actives have a fitted effect of over 60% in size
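KB-3-1 cells, DMEM (no phenol red) + 10% FBS; compound by pin transfer, 72 h, 37 °C. Readout: CellTiter-Glo luminescence after 10 min. Data normalized, curve-fitted.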
TGFb SMAD3 inh: TGF-b pathway inhibition; HepG2 CAGA-GFP TGF-b/SMAD3 reporter, GFP fluorescence, 18 h; TGF-beta stimulated, 500 pg/mL final; Potency, µM (series often up to 46.1 µM), inactives show top-dose activity, negative = inhibition, usual class: inhibitors; hit rate 1.2% among 410,000; AID 588855; further: on the % scale 0 is the no-effect control and ±100 the full control effect; nearly all actives have a fitted effect of over 65% in size
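Read-out: total well GFP (ex488/em500-530) summed from mean per-cell fluorescence. Cells: HEPG2 CAGA-GFP, 1% FBS DMEM, 18 h at 37 degrees C with 500 pg/mL final TGF-beta. Unstimulated wells served as the full-inhibition control; stimulated DMSO wells = 0%.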
Numbers without * were called inactive; i = inactive; ? = inconclusive; nt = no result shown; ! = not confirmed by another sample; [ ] = dose if it differs, or a comment. The list is not random: actives were taken first. Their share in the collection is about 5.9%. The call rests on the fitted dose curve; in most records, active means well fitted curve in the direction sought with a large enough effect; inconclusive means small, poorly fitted or top-dose-only effect, or another doubt; inactive means no such curve, though single readings can be large; an effect the other way counts as inactive or inconclusive. Potency means the concentration at half of the fitted maximal effect.

SMILES | HepG2 tox | KB-V1 cytotox | S2 tox | ATXN2 expr inh | KB-3-1 cytotox | TGFb SMAD3 inh
Cc1ccc(CNc2nccn(-c3cc(C)cc(C)c3)c2=O)cc1 | -3% | ? | i | 9% | i | -10%
Cc1cc2nc(-c3ccc(Cl)cc3)cc(C(F)(F)F)n2n1 | -3% | i | i | 11% | i | 7%
OC1(c2cccnc2)CCN(Cc2ccc3c(c2)CN(Cc2cccc(C(F)(F)F)c2)CCO3)CC1 | nt | nt | i | nt | nt | nt
COc1ccc(F)cc1S(=O)(=O)NCCc1csc(-c2ccc(Cl)cc2)n1 | -24% | i | ? | ? | i | 13µM*
CCOC(=O)[C@]12CCCC=C1N(Cc1ccccc1)C(=O)[C@H](CC(=O)NCc1ccc(OC)c(OC)c1)C2 | nt | i | nt | nt | i | nt
COc1ccc(Cl)cc1C(=O)Nc1ccc2nc3n(c(=O)c2c1)CCCC3 | -3% | ? | i | 14% | i | 0%
Cc1ccc(-n2c(C)cc(/C=N/NC(N)=S)c2C)cc1 | 5% | i | i | 26% | i | 0%
O=C(O)c1cc(Nc2cc(Cl)c3nonc3c2[N+](=O)[O-])ccc1O | -12% | i | 11µM* | nt | i | -26%
CCOc1ccccc1C(=O)Nc1ccc2nc(N3CCN(c4ncccn4)CC3)cc(C)c2c1 | -25% | 8.2µM* | ? | 14µM* | 15µM* | 0%
CCOc1cc(NS(C)(=O)=O)c(OCC)cc1NC(=O)c1cccs1 | -3% | 9.2µM* | ? | -3% | ? | 5%
Cc1ccc(-c2nnc(NC(=O)c3ccc4c(c3)OCCO4)o2)c(C)c1 | -18% | nt | nt | nt | nt | -14%
CCOC(=O)N(C)c1c(CC)nc2c(OCc3cccc(Cl)c3)cccn12 | -13% | i | ? | ? | i | -8%
Cc1cc(C)n2ncc(C(=O)Nc3ccccc3)c2n1 | nt | ? | nt | nt | i | nt
COc1cc(=O)n2c(c1C(=O)NCc1ccco1)CCN(C(=O)c1ccc(C)c(C)c1)CC2 | nt | nt | i | nt | nt | nt
O=C(NCc1ccccc1)c1cccc(NC(=O)c2ccccc2)c1 | -25% | i | ? | ? | 23µM* | -2%
COc1cccc(-n2c(SCC(=O)NCCC3=CCCCC3)nc3n[nH]c(C)c3c2=N)c1 | -8% | 13µM* | i | 3% | i | ?
COc1ccc(Cn2ccn(Cc3cccc(Cl)c3)c(=O)c2=O)cc1 | -1% | nt | nt | nt | nt | -7%
COc1ccc(-c2c[n+]3c(n2-c2ccccc2)CCCCC3)cc1 | -18% | i | i | -33% | 9.2µM* | ?
CC1CCN(S(=O)(=O)c2cc(C(=O)Nc3ccc(Br)cc3F)n(C)c2)CC1 | -30% | i | i | -15% | i | 11µM*
COc1ccc(C2NCCc3c2[nH]c2ccccc32)cc1CSc1nc2ccccc2s1 (stereo not given) | -91% | 23µM* | i | -34% | ? | ?
CC(=O)Nc1ccc(OCc2cccc([N+](=O)[O-])c2)cc1 | -17% | i | i | 50% | i | -4%
CCc1cc(C(=O)NCc2c(C)ncc3c2CCN(C(=O)C2=CCCC2)C3)no1 | nt | nt | i | nt | nt | nt
CCSc1nnc(NC(=O)CSc2nccn2-c2cccc(C)c2C)s1 | -2% | 21µM* | i | 10% | i | 4%
COc1ccc(NC(=O)Cn2c(=O)n(CCc3ccccc3)c(=O)c3sc4ccccc4c32)cc1 | -7% | i | i | 10% | i | ?
Cn1c(C(=O)NCc2ccccc2Cl)cc2sc(Cl)cc21 | -26% | nt | nt | nt | nt | nt
SMILES | HepG2 tox | KB-V1 cytotox | S2 tox | ATXN2 expr inh | KB-3-1 cytotox | TGFb SMAD3 inh
CC(=O)C1=C(C)OC(N)=C(C#N)C1c1cc([N+](=O)[O-])ccc1Cl (stereo not given) | 6.3µM* | i | i | -24% | i | ?
CCCCc1cc2c(c(NC(=O)CC)n1)c(=O)oc1ccccc12 | -46% | 16µM* | i | 13% | i | -30%
O=C(NCc1ccc(F)cc1)c1cnc(N2CCOCC2)c2ccccc12 | 6% | i | nt | nt | i | 7%
CCc1ccc(NS(=O)(=O)c2cc(-c3cnc(C4CC4)o3)ccc2C)cc1 | -98% | ? | ? | ? | i | ?
CC(C)c1ccc(S(=O)(=O)N2CCC(C(=O)N3CCN(c4cccc(Cl)c4)CC3)CC2)cc1 | -23% | i | i | -12% | i | -7%
CC1=Nc2ccccc2/C1=C(/C)c1c(C)[nH]c2ccccc12 | 1% | i | nt | nt | ? | 5%
C[C@H]1NCc2cc(-c3ccc4c(=O)c(C(=O)O)cn(C5CC5)c4c3OC(F)F)ccc21 | nt | nt | i | 5%[25.6 µM] | nt | nt
O=C1CC[C@@H](C(=O)NCC2Cc3cc(Cl)cc(-c4ccc5[nH]ccc5c4)c3O2)N1 (stereo not given in full) | nt | nt | i | nt | nt | nt
CCN1C(C(=O)c2ccccc2)=C(OC(=O)COc2ccccc2)c2ccccc2S1(=O)=O | -16% | nt | nt | nt | nt | -10%
Cc1ccc(CN2CCC(c3cc(-c4ccc(Cl)cc4)n[nH]3)CC2)cc1 | 14µM* | ? | ? | 20µM* | ? | 16µM*
COc1ccc(-c2noc(C3CCCN(S(=O)(=O)c4ccc(C)c(Cl)c4)C3)n2)cc1OC (stereo not given) | -2% | 3.7µM* | ? | -11% | i | 11%
CN(/N=C/c1ccccc1Cl)c1ncc(Cl)cc1C(F)(F)F | -13% | i | i | 21% | i | 0%
